Consider 35 molecules from PubChem BioAssay (NCI).

Molecules are shown by their SMILES. This is part of a sample that, as a whole, favours compounds with a hit. Of some 83,000 tested, about 20% had one in any assay.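 96-well plates, one dose, 48 hours. Percent growth reported; active if below 10.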 Values without a mark were called inactive. Calls of active or inactive are those of the source.

The subject of this experiment is BT-549 breast. Put plainly: NCI-60 one-dose screen, 48 h (100 = growth as untreated, 0 = no growth, -100 = all killed). The note with it: 10 µM unless noted.
Regarding `C=C(C)[C@@H]1CC[C@]2(C=O)CC[C@]3(C)[C@H](CC[C@@H]4[C@@]5(C)CCCNC(C)(C)[C@@H]5CC[C@]43C)[C@@H]12`, the growth is 88.7%.
As for `COc1cc(OC)cc(C2C3=C(COC3=O)Nc3cc(OC)ccc32)c1` (stereo not given), the figure is -2.09% (active); as for `CN1CCN(C(=O)[C@]2(C)CC[C@]3(C)CC[C@]4(C)C(=CC(=O)[C@@H]5[C@@]6(C)CCC(=O)NC(C)(C)[C@@H]6CC[C@]54C)[C@@H]3C2)CC1`, 87.2%; as for `COc1cc(C2CC(c3cccc(Nc4ccncc4)c3)=NN2c2cc(Cl)cc(Cl)c2)cc(OC)c1OC` (stereo not given), 104%.
`COc1ccc(-c2ncc(-c3ccccc3)[nH]2)cc1OC`: the growth is 240%.
For `CC(C)(C)OC(=O)N1C/C(=C\c2ccoc2)C(=O)/C(=C/c2ccoc2)C1` the value was 102%; for `Cc1ccc2nc3c(cc2c1)CSc1nnc(-c2ccc[nH]c2=S)n1N3`, 97.4%; for `COc1ccc(Nn2c(SCC(=O)Nc3nc(-c4ccc(Cl)cc4)cs3)nc(C)c2C)cc1`, 53.3%.
On to `C=C(C)[C@@H]1CC[C@]2(C(=O)NCCCN(CCC#N)CCC#N)CC[C@]3(C)[C@H](CC[C@@H]4[C@@]5(C)CCC(=O)C(C)(C)[C@@H]5CC[C@]43C)[C@@H]12`, for which the growth was 95.5%.
Consider `Cc1ccc(C2CC(c3cccc(Nc4ccncc4)c3)=NN2c2ccc(Cl)cc2)cc1` (stereo not given), for which the growth is 96.5%.
Take `COc1cc(NCCCN(CC(C)C)C2CCCC2)c2ncccc2c1`: the growth was 75.6%.
In the case of `COc1ccc(Cn2nc3c(c2-c2cc(OC)c(OC)c(OC)c2)-c2oncc2CC3)cc1`, the growth was 88.9%.
In the case of `O=S(=O)(c1ccc(N/N=C\c2ccccc2)cc1)c1ccc(N/N=C/c2ccccc2)cc1`, the growth was 105%.
As for `CC1(C)[C@H](O)CC[C@]2(C)[C@@H]1CC[C@@]13C[C@@H](CC[C@H]12)[C@@](O)(CO)C3`, the figure is 90.3%; as for `COc1ccccc1OCC(=O)N1CCCCCC1`, 129%; as for `Cc1c2c(cc[n+]1Cc1ccccc1)c1ccc(OCc3ccccc3)cc1n2Cc1ccccc1`, -90.4% (active).
As for `CCn1cc(C2NC(=O)c3ccccc3N2)c2cccc(C)c21` (stereo not given), the figure is 48.7%; as for `O=C(Cc1ccc(/C=C/C(=O)c2ncc[nH]2)cc1)Nc1ccc(C(F)(F)F)cc1`, 44%.
In the case of `COc1cccc(C(Cc2ccccc2)Nc2ccccc2)c1OC` (stereo not given), the growth is 101%.
For the molecule `CCCCCCC/C=C/[C@H]1O[C@]2(O)C(=O)C=C3C[C@@H](O[C@@H]4O[C@H](CO)[C@@H](O)C(O)[C@@H]4O)C[C@@H]3[C@H]2C=C1C` (stereo not given in full), the growth is -18.6% (active).
For `CCOC(=O)N1CCc2c(sc3nc4nc[nH]n4c(=O)c23)C1`, the growth is 95.8%.
For the molecule `Cc1nccc2c3ccc(OCc4cn(-c5ccc(Cl)cc5)nn4)cc3n(CCCc3ccccc3)c12`, the growth is 31.8%.
As to `O=C1Nc2c(ccc(Cl)c2Cl)/C1=C/c1ccc(O)cc1`, the growth is 82.3%.
As for `C[C@@H]1CN(Cc2ccc(/C=C/c3n[nH]c4ccc5nc(-c6cn[nH]c6C(F)(F)F)c6c(c5c34)CCCC6)cc2)C[C@H](C)O1`, the growth was 39.6%.
Turning to `COc1ccc(C(=O)c2cc3c(N)c(C(=O)Nc4cccc(OC)c4)sc3nc2C)cc1`, the growth was 45.6%.
Consider `COc1ccc(/C(=C\c2ccccc2)C(=O)O)cc1OC`, for which the growth is 102%.
In the case of `C[C@]12CCc3nc(Nc4cccc(O)c4)sc3C1=CC[C@@H]1[C@@H]2CC[C@]2(C)/C(=N\NC(N)=S)CC[C@@H]12`, the growth was 7.62% (active).
On to `COc1ccc(-c2c(-c3ccccc3)noc2N)cc1OC`, for which the growth was 105%.
Regarding `COc1cc(-c2nc3occn3c2-c2ccnc(NCCNS(=O)(=O)c3ccc(Cl)cc3)n2)ccc1F`, the growth was 95.5%.
For `COc1cc(CCNc2nc3cc(N)cc(N)c3nc2-c2ccccc2)cc(OC)c1` the value was 19.1%; for `CCC(=O)c1ccc(O)c(OC)c1`, 114%.
As for `N#Cc1ccc(-c2ccc3c(c2)NC(=O)/C3=C\c2ccc[nH]2)cc1`, the figure is 24.1%.
Regarding `C=C(C)[C@@H]1CC[C@]2(CO)CC[C@]3(C)[C@H](CC[C@@H]4[C@@]5(C)CCCNC(C)(C)[C@@H]5CC[C@]43C)[C@@H]12`, the growth is 77.1%.
Regarding `CC(=O)c1c(C)[nH]c(-c2nc3ccc(N4CCN(C)CC4)cc3[nH]2)c1-c1ccccc1`, the growth was 81.9%.
Turning to `CC[C@H](C)[C@@H]1NC(=O)[C@H](Cc2ccc(O)cc2)N(C)C(=O)[C@H](Cc2ccccc2)NC(=O)CN(C)C(=O)[C@@H]2CCCN2C(=O)[C@@H](Cc2ccccc2)N(C)C(=O)[C@H](CC(C)C)NC1=O`, the growth was 69.7%.
